HCV inh – blocks hepatitis C virus. Huh7.5.1 HCVcc-Cre infection, luciferase reporter, 44 h. Potency, µM (top dose mostly 41.8 µM), for the others: at the highest dose activity change, negative = inhibition, usual class: inhibitors. 3.4% of 340,000 active. AID 651820; note: potency is the fitted concentration of half-maximal effect; % is set by controls: 0 for no effect and ±100 for the full control effect
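After 44 h co-culture of compound, cells and HCVcc-Cre (~0.5 moi), substrate is added for 15 min at room temperature and luciferase measured over 15 sec. Cells were seeded at 1,000/well and pre-cultured 4 h.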
SARS PLP yeast – blocks SARS-CoV papain-like protease in a yeast assay | S. cerevisiae expressing SARS-CoV PLpro, growth rescue | Potency, µM (series often up to 32.9 µM), without a hit: at the top dose activity, positive = growth rescue, usual class: activators | 0.19% of 330,000 active; calls by dose curve; note: potency is the fitted concentration of half-maximal effect; 0% is about no effect; nearly all actives have a fitted effect of over 55% in size
Pf growth 96h – inhibits malaria parasite growth, 96 h. AID 504834. 6.9% of 320,000 active. P. falciparum luciferase reporter growth, 96 h. Potency, µM (top dose mostly 28.7 µM), without a hit: at the highest dose activity change, negative = inhibition, hits mostly inhibitors; note: potency is the fitted concentration of half-maximal effect; % is set by controls: 0 for no effect and ±100 for the full control effect
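Cell-based qHTS: luciferase-tagged P. falciparum in erythrocytes (2% hematocrit, 0.05% parasitemia final) incubated with compounds for 96 hours, 37 C, 5% CO2; luciferase detection reagent then added and luminescence measured.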
HCMV antiviral – blocks human cytomegalovirus replication | HFF cells, HCMV-luciferase reporter, 72 h; stronger effect = lower value | activity change, negative = inhibition, % at 57.5 µM | 4.5% of 410,000 active | AID 1259415; in the data active = activity change below about -60%; inconclusive = no clear call, values can overlap the other calls; inactive = above about -39%; note: % is set by controls: 0 for no effect and ±100 for the full control effect
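Cell-based, HFFs, 1000 cells/well, 16 h 37C; cpds in DMSO + HCMV-luc, MOI 1 PFU/cell; 72 h 37C; OneGlo luminescence after 5 min RT; norm. to buffer vs Salinomycin 10uM.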
Pf growth 48h – P. falciparum growth inhibition at 48 hours (one generation); P. falciparum luciferase growth in erythrocytes, 48 h; Potency, µM (titrated, usually from 28.7 µM), inactives show at the highest dose activity change, negative = inhibition, most hits filed as inhibitors; 5.9% of 310,000 active; AID 504832; note: potency is the fitted concentration of half-maximal effect; % is set by controls: 0 for no effect and ±100 for the full control effect
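Compounds are pin-transferred into medium, infected erythrocytes (2% hematocrit, 0.1% parasitemia final) are added, and plates sit one parasite generation at 37 C in 5% CO2. Detection reagent is then added and luminescence measured.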
Sm TGR inh – blocks Schistosoma mansoni thioredoxin glutathione reductase; AID 485364; purified TGR, DTNB reduction, TNB absorbance 405 nm; 3% of 360,000 active; Potency, µM (titrated, usually from 114 µM), without a hit: at the top dose activity change, negative = inhibition, most hits filed as inhibitors; Q962Y6; note: potency is the fitted concentration of half-maximal effect; % is set by controls: 0 for no effect and ±100 for the full control effect; nearly all actives have a fitted effect of over 60% in size
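First, TGR (20 nM dispensed) and NADPH were mixed with compound. Second, a 15 min room-temperature incubation followed. Third, further NADPH and then DTNB were added to start the reaction. Finally, TNB absorbance was monitored kinetically.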
The depositor's hits bear a star; ? = inconclusive; nt = no result given; + = active, no number; [ ] = dose if it differs, or a comment. In the library only some 15% were active in any assay of this set; here they are far more common. Unless noted, calls come from the whole dose curve; as a rule, active = well fitted curve in the direction sought with a large enough effect; inconclusive = small, poorly fitted or top-dose-only effect, or another doubt; inactive = no such curve, though single readings can be large; an effect the other way counts as inactive or inconclusive.

SMILES	HCV inh	SARS PLP yeast	Pf growth 96h	HCMV antiviral	Pf growth 48h	Sm TGR inh
CC(=O)Nc1ccc(NC(=O)c2ccc(CN3CCc4ccccc4C3)cc2)cc1	-5%	6%	9.3µM*	-17	?	-1%
CCOC(=O)c1cccn1C1C(=O)N(Cc2ccc(C(F)(F)F)cc2)c2ccc(F)cc21 (stereo unspecified)	nt	nt	nt	0	nt	nt
CN(Cc1ccccc1)C(=O)c1ccc(NC(=O)Cc2cccc(NC(=O)C3CCN(C(=O)C4CCCC4)CC3)c2)cc1	-10%	-4%	5.9µM*	-4	?	5%
CCCc1nc(SCC(=O)c2ccccc2)c2c(=O)n(C)c(=O)n(C)c2n1	11µM*	-2%	?	?	?	8%
Cc1ccccc1Oc1cc(NC(=O)Cn2cnc([N+](=O)[O-])c2)cc([N+](=O)[O-])c1	?	1%	?	-36	10µM*	-6%
Cc1cccc(N2CCN(C(=O)CN3C(=O)COc4ccc(S(=O)(=O)N5CCCCCC5)cc43)CC2)c1C	nt	nt	nt	-73*	nt	-4%
O=C(NCC(c1ccco1)N1CCc2ccccc2C1)c1cccc([N+](=O)[O-])c1 (stereo unspecified)	2%	2%	0%	-23	?	40µM*
Cc1ccc(S(=O)(=O)N(C)C)cc1NC(=O)Nc1ccccc1	-2%	1%	17%	-13	4.1µM*	4%
CCCCC(c1nnnn1CC1CCCO1)N1CCN(c2cccc(C)c2C)CC1 (stereo unspecified)	8%	-1%	nt	-28	13µM*	-4%
Cc1cc(C)nc(NC(=NCCc2c[nH]c3ccccc23)NC(=O)c2ccco2)n1	?	5%	5.9µM*	-18	6.6µM*	1%
COc1cc(-c2[nH]ncc2CN(C)Cc2nonc2C)cc(OC)c1OC	?	-1%	1.7µM*	-4	?	-27%
COc1cccc(NC(=S)NCc2ccccc2)c1	-10%	3%	3%	50	?	-25%
CCC(=O)Nc1ccc(NC(=S)NC(=O)/C=C/c2ccccc2)cc1	-20%	-2%	-7%	?	10%	-23%
Cc1ccc(C)c(N2CCN(C(=O)CCc3c(C)nn(-c4ccc(N5CCCC5)nn4)c3C)CC2)c1	nt	nt	nt	-63*	nt	-3%
O=C(CN(C(=O)CCC(=O)Nc1nccs1)c1cccc(F)c1)NCCc1ccccc1	?	1%	13%	-88*	0%	1%
COc1ccccc1N(C)S(=O)(=O)c1ccc(C(=O)N(C)Cc2cccc(F)c2)cc1	nt	nt	nt	-13	nt	nt
OC[C@@H]1CN(Cc2cccs2)C[C@H](n2cnc3c(NC4CCC4)ncnc32)O1	nt	nt	nt	5	nt	nt
O=C(NCC1CCCO1)c1nn2c(C(F)(F)F)cc(-c3cccs3)nc2c1Br (stereo unspecified)	-7%	4%	0%	-2	-7%	-5%
O=C(c1ccc(F)cc1)C1CCN(C(=O)c2ccc(F)cc2)CC1	2%	4%	?	-6	38%	-21%
CC(=O)N(c1c(C)n(C)n(-c2ccccc2)c1=O)C1(C(=O)NC2CCCCC2)CCCCC1	16%	-1%	?	10	-8%	3%
COc1ccc(-n2nnc3c(SCC(=O)N4CCCc5ccccc54)ncnc32)cc1	?	nt	nt	-37	nt	nt
COCc1cc(CNC(=O)C2CCC(=O)N(Cc3ccccc3OC)C2)[nH]n1 (stereo unspecified)	2%	-2%	9%	17	5%	?
Cc1nc2cc(NS(=O)(=O)c3c(C)c(C)cc(C)c3C)ccc2s1	2.8µM*	-76%	?	-82*	?	-8%
CCc1sc(C(=O)Nc2cc(Cl)ccc2N2CCCCC2)cc1C	?	-2%	15µM*	-63*	nt	2%
COc1cccc(-c2cccc3c4c([nH]c23)[C@@H]2C[C@H]3[C@@H](C(=O)N2CC4)[C@H](C)ON3C)c1	nt	nt	nt	-28	nt	nt
SMILES	HCV inh	SARS PLP yeast	Pf growth 96h	HCMV antiviral	Pf growth 48h	Sm TGR inh
Cc1ccc(C)n1-c1sc2c(c1C(=O)O)CCCC2	19%	4%	?	1	-9%	0%
Cc1cccc(N2CCN(C(=O)c3cc(S(=O)(=O)N4CCCC4)cn3C)CC2)c1C	?	-3%	?	-40	9.3µM*	10%
O=c1n(-c2ccccc2)c(=O)n2n1CC(O)C2	24%	-5%	-15%	-8	-1%	7%
CCCCN(C(=O)CCC(=O)Nc1cc(C)on1)C(C(=O)NC(C)(C)CC)c1cccc(OC)c1OC (stereo unspecified)	-8%	-1%	-27%	-17	?	8%
COCC(C)NCc1ccc(OC)c(Br)c1 (stereo unspecified)	5%	-1%	12µM*	-22	-29%	-5%
Cc1ccc(S(=O)(=O)Cc2ccc(C(=O)N3CCC(C(N)=O)CC3)o2)cc1	12%	1%	10µM*	-21	48%	-3%
COCCN(C(=O)CCc1ccccc1OC)c1nnc(-c2cccnc2)s1	-16%	-2%	?	-61*	?	14%
CN(C)c1ccc(-c2nc3ccccc3n2C)cc1	-5%	-11%	?	-16	-76%	?
COc1ccc(N2CCN(C(=O)c3cnn(-c4ccc(OC)cc4)c3C3CCN(C(=O)OC(C)(C)C)CC3)CC2)cc1	nt	nt	nt	?	nt	4%
CCC(=O)N1CCc2cc(S(=O)(=O)NC(C(=O)NCc3ccc(OC)cc3)C(C)C)ccc21 (stereo unspecified)	nt	nt	nt	7	nt	-2%
O=c1c(-c2ccccc2Cl)coc2c(CN3CCCCC3)c(O)ccc12	14%	3%	?	22	?	?
CN(CCc1ccccc1)C(=O)c1ccc(NC(=O)Cc2ccc(NC(=O)C3CCN(C(=O)c4ccccc4)CC3)cc2)cc1	-17%[8.37 µM]	nt	nt	-63*	nt	nt
Cc1cccc(NC(=O)/C(C#N)=C/c2cn(CC(=O)NCc3ccco3)c3ccccc23)c1	?	2%	22%	-63*	20%	-4%
CC(C)(C)c1ccc(C(=O)N2CCC(=O)N(C(COCc3ccccc3)Cc3ccccc3)CC2)cc1 (stereo unspecified)	?	-20%	12µM*	37	9.3µM*	-12%
CC1CCN(CCNC(=O)c2ccc3c(=O)n(Cc4ccc(Cl)cc4)c(=S)[nH]c3c2)CC1	6.3µM*	0%	-6%	nt	3.7µM*	-11%
O=C(c1ccc(COc2ccccc2Br)o1)N1CCN(c2ccccn2)CC1	-23%	-9%	74%	-2	10%	-12%
CC(=O)Nc1nc2n(n1)C(c1ccc(Cl)cc1)C=C(C)N2 (stereo unspecified)	5%	4%	27%	-20	3%	14µM*
N[C@@H](Cc1ccc(O)c(O)c1)C(=O)O	?	nt	3%	?	-3%	nt
O=C(CN(Cc1ccco1)C(=O)CNS(=O)(=O)c1ccc(Cl)cc1)NCC1CCCO1 (stereo unspecified)	3%	-1%	0%	-12	1.9µM*	-31%
CC1C(=O)N2CCCc3cc(NC(=O)C(=O)NCCCc4ccccc4)cc1c32 (stereo unspecified)	?	4%	?	5	12µM*	-1%
c1ccc(Cc2nnc3sc(-c4cccnc4)nn23)cc1	4%	-2%	18%	-63*	-7%	5%

Screening data (PubChem BioAssay)
